# Laboratory results: PubChem BioAssay (NCI)
# About 83,000 compounds went through this panel and 20% of them were active in at least one assay; those are over-represented in the sample as a whole.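 A percent growth of 40 corresponds to 60% growth inhibition; 0 means no net growth; -100 means all cells died. Active threshold: below 10.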 Values without a mark were called inactive. Active and inactive are the calls of the source.
# How the values were obtained:
# Assay in all cases: NCI-60 one-dose screen, 48 h (100 = growth as untreated, 0 = no growth, -100 = all killed)
# Conditions in all cases: 10 µM unless noted
# NCI-H23 lung = test system: NCI-H23 lung
# NCI-H226 lung = test system: NCI-H226 lung
# NCI-H322M lung = test system: NCI-H322M lung
# HOP-62 NSCLC = test system: HOP-62 NSCLC
# NCI-H460 lung = test system: NCI-H460 lung
# NCI-H522 lung = test system: NCI-H522 lung
# A549/ATCC NSCLC = test system: A549/ATCC NSCLC
# 786-0 renal = test system: 786-0 renal
# COLO 205 colon = test system: COLO 205 colon
# DU-145 prostate = test system: DU-145 prostate
# K-562 leukemia = test system: K-562 leukemia
# MALME-3M melanoma = test system: MALME-3M melanoma
# MDA-MB-231 breast = test system: MDA-MB-231 breast
# RXF 393 renal = test system: RXF 393 renal
# SF-268 CNS = test system: SF-268 CNS
# SF-295 CNS = test system: SF-295 CNS
# SF-539 CNS = test system: SF-539 CNS
# UACC-257 melanoma = test system: UACC-257 melanoma
# M14 melanoma = test system: M14 melanoma
SMILES,growth (NCI-H23 lung),growth (NCI-H226 lung),growth (NCI-H322M lung),growth (HOP-62 NSCLC),growth (NCI-H460 lung),growth (NCI-H522 lung),growth (A549/ATCC NSCLC),growth (786-0 renal),growth (COLO 205 colon),growth (DU-145 prostate),growth (K-562 leukemia),growth (MALME-3M melanoma),growth (MDA-MB-231 breast),growth (RXF 393 renal),growth (SF-268 CNS),growth (SF-295 CNS),growth (SF-539 CNS),growth (UACC-257 melanoma),growth (M14 melanoma)
COc1cc(/C=C2\CN(C(=O)OC(C)(C)C)C/C(=C\c3ccc(O)c(OC)c3)C2=O)ccc1O,97.8%,94.6%,100%,98%,91.7%,64.5%,73.2%,93.3%,110%,101%,80.1%,97.5%,86.1%,102%,89.5%,101%,106%,73.6%,93.9%
CC(=O)O[C@@H]1CC2C(C)(C)CCCC2(C)C2=C1C(=O)C(C(C)C)=CC2=O (some centres not stated),8.94% (active),-78% (active),-19.1% (active),-25.6% (active),-8.52% (active),-27.1% (active),-35% (active),16%,-50.8% (active),-19.2% (active),6.8% (active),-12.8% (active),-15% (active),-57.8% (active),27.1%,-34.1% (active),-39.3% (active),-52% (active),-60.9% (active)
COc1ccc(-c2nc3c(c(-c4ccc(Cl)cc4)nn3-c3ccccc3)c(-c3ccc(O)cc3)c2C#N)cc1,52.8%,70.6%,75.5%,57.5%,14.1%,58.3%,41.2%,9.2% (active),57.8%,51.6%,10.8%,62.6%,65.6%,-12.7% (active),46.1%,-6.26% (active),27.6%,65.4%,45.9%
COc1cc(C2CC(c3ccccc3)=NN2C=O)ccc1Oc1nc2c(c(=O)n(C)c(=O)n2C)n1C (configuration not stated),79%,79%,55.4%,102%,91.3%,91.7%,61.5%,98.1%,105%,59%,74.3%,77.9%,71.9%,90.9%,56.3%,62.2%,117%,-27.3% (active),69.9%
O=C1NN(C(=O)c2ccccc2)C(c2ccc(Cl)c(Cl)c2)=C/C1=C\c1ccccc1[N+](=O)[O-],-16.9% [6.75 µM] (active),-10.3% [6.75 µM] (active),27.1% [6.75 µM],37.8% [6.75 µM],-25% [6.75 µM] (active),-11.1% [6.75 µM] (active),14.4% [6.75 µM],31.1% [6.75 µM],-79.4% [6.75 µM] (active),25.3% [6.75 µM],15.1% [6.75 µM],56.5% [6.75 µM],49.9% [6.75 µM],7.22% [6.75 µM] (active),49% [6.75 µM],-37.5% [6.75 µM] (active),15.2% [6.75 µM],35.4% [6.75 µM],-28% [6.75 µM] (active)
CN1C(=O)C(C(=O)/C=C/c2ccccc2C(=O)O)C(=O)N(C)C1=O,95.1%,99.5%,99.1%,91.3%,104%,90.5%,97.4%,94.7%,114%,111%,90.1%,103%,109%,118%,100%,98.4%,104%,93.3%,99%
Oc1ccc(-c2nc3ccccc3s2)cc1CN(Cc1ccccn1)Cc1ccccn1,17.5%,5.38% (active),9.63% (active),10.9%,2.66% (active),-7.33% (active),2.38% (active),-3.75% (active),16%,24.2%,11.8%,8.24% (active),25.3%,40.5%,17.7%,13.5%,3.91% (active),-0.146% (active),-29.7% (active)
C[C@@H]1N=C(c2ccc3ccccc3c2)Nc2nc3ccccn3c2C1=O,46.1%,64.5%,73.2%,36.7%,15.2%,29.4%,39.5%,69.3%,22.8%,73.3%,27.6%,42.3%,52.5%,49.9%,58%,14.9%,37.2%,40.9%,19.8%
